Here are results for 16 molecules from PubChem BioAssay (NCATS).

Inconclusive results are not listed. A number with no mark means an inactive call. Calls of active or inactive are those of the source. The call rests on the fitted dose curve; in most records, active means well fitted curve in the direction sought with a large enough effect; inconclusive means small, poorly fitted or top-dose-only effect, or another doubt; inactive means no such curve, though single readings can be large; an effect the other way counts as inactive or inconclusive.

One test concerns CRL-7250. Nature of the test: Cytotoxic Profiling of Annotated Libraries Using Quantitative High-Throughput Screening (AID 1296008). Further: nearly all actives have a fitted effect of over 60% in size. Further: potency means the concentration at half of the fitted maximal effect. On max response: on the % scale 0 is the no-effect control and ±100 the full control effect. Particulars: Five cell lines viability, CellTiter-Glo ATP luminescence, 48-72 h; max response: hits give low values. An outline of the steps:
(§1)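 Cells exposed to compounds for 48 or 72 hr at 37 degrees Celsius. Viability read as ATP-coupled luminescence with CellTiter-Glo after 10 min at room temperature.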

The next test concerns HEK293. The test is described as above. Particulars: Five cell lines viability, CellTiter-Glo ATP luminescence, 48-72 h; max response: hits give low values. An outline of the steps:
as §1

For the next test, the system named is HaCat. The description is as above. As to conditions: Five cell lines viability, CellTiter-Glo ATP luminescence, 48-72 h; max response: hits give low values. The essentials: as §1
The test system of another test is KB-3-1. The description is as above. As to conditions: Five cell lines viability, CellTiter-Glo ATP luminescence, 48-72 h; max response: hits give low values. An outline of the steps:
as §1

The next test concerns NIH3T3. The test is described as above. Particulars: Five cell lines viability, CellTiter-Glo ATP luminescence, 48-72 h; max response: hits give low values. An outline of the steps:
as §1

The test system of the next test is HEK293T. Nature of the test: qHTS assay to identify novel small-molecules to repurpose for Merkel cell carcinoma treatment (AID 1296009). Further: nearly all actives have a fitted effect of over 60% in size. Particulars: MCC and control cell lines, CellTiter-Glo viability, 72 h; series mostly up to 44.8 µM. The essentials:
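Cells were incubated with compound for 72 hr at 37 degree celsius before CellTiter-Glo addition. Luminescence was normalized with no-cell wells as full cytotoxicity and DMSO as baseline.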

Another test concerns C33A. The test can be described thus: Primary qHTS to identify gynecologic anti-cancer compounds using libraries of approved drugs and bioactive compounds (AID 1345084). Further: on the % scale 0 is the no-effect control and ±100 the full control effect; nearly all actives have a fitted effect of over 55% in size. As to conditions: Gynecologic cancer cell panel viability, ATPlite luminescence, 48 h; series mostly up to 57.5 µM. The essentials:
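Five-concentration response, 48 h; readout is ATP-driven luciferase luminescence.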

In the case of `CC12CCC3c4ccc(O)cc4CCC3C1CCC2OC1OC(C(=O)O)C(O)C(O)C1O` (configuration not stated), the call with CRL-7250, in the test with HEK293 and in the test with KB-3-1 was inactive. Moreover, the max response was 2.12% in the test with HaCat and 1.3% in the test on NIH3T3. In addition, the Potency result in the test with HEK293T and with C33A was “inactive” in each case.
In the case of `CCCn1cnc2c(NCc3ccccc3)nc(N[C@H](CC)CO)nc21`, the max response is -7.86% with CRL-7250 and 0.198% in the test on HaCat. Besides, the result with HEK293, in the test with KB-3-1 and with NIH3T3 was inactive. The Potency entry in the test on HEK293T and in the test with C33A was “inactive” throughout.
On to `C=CCc1ccc(O[C@@H]2O[C@H](CO[C@@H]3O[C@@H](C)[C@H](O)[C@@H](O)[C@H]3O)[C@@H](O)[C@H](O)[C@H]2O)cc1`, for which the max response with CRL-7250 is -0.302%; in the test with HaCat, 4.55%; in the test with KB-3-1 it was 2.9%. For the same molecule, the result with HEK293 and in the test with NIH3T3 was inactive. For the same molecule, the Potency result with HEK293T and with C33A was “inactive” throughout.
For `COc1cc(/C=C/C(=O)OC2CC(OC(C)=O)C(OC(C)=O)C3C2CCC2C(=O)OC(c4ccoc4)CC23C)ccc1O[C@@H]1O[C@H](CO)[C@@H](O)[C@H](O)[C@H]1O` (some centres not stated), the max response with CRL-7250 was -8.1%; in the test on KB-3-1, -0.283%; with NIH3T3 it was -18.6%. The molecule was called inactive with HEK293. Besides, the Potency in the test on HaCat was 6.11 µM (active). Also, the Potency entry in the test with HEK293T and in the test with C33A was “inactive” in each case.
As to `COc1cc(/C=C/C(=O)O[C@H]2[C@H](OC(=O)/C=C/c3cc(OC)c(O)c(OC)c3)O[C@H](CO[C@@H]3O[C@H](CO)[C@@H](O)[C@H](O)[C@H]3O)[C@@H](O)[C@@H]2O)ccc1O`, the molecule was called inactive in the test on CRL-7250 and with HEK293. The max response is -26% with HaCat, 7.55% in the test on KB-3-1 and -14.9% in the test on NIH3T3. In addition, the Potency result in the test with HEK293T and in the test with C33A was “inactive” in each case.
Turning to `C/C=C(\C)C(=O)O[C@H]1[C@@H](O[C@]2(COC(=O)CC(C)C)O[C@H](COC(=O)C(C)C)[C@@H](OC(C)=O)[C@@H]2O)O[C@H](COC(C)=O)[C@@H](O)[C@@H]1O`, the call with CRL-7250 and with HEK293 was inactive. Also, the max response is 0.832% in the test on HaCat, 4.8% in the test with KB-3-1 and 0.154% in the test on NIH3T3. For the same molecule, the Potency result in the test with HEK293T and in the test with C33A was “inactive” each time.
In the case of `CC1=C(C)C(=O)OC(C(C)(O)C2CCC3C4CC=C5CC(OC6OC(COC7OC(CO)C(O)C(O)C7O)C(O)C(O)C6O)CC(O)C5(C)C4CCC32C)C1` (configuration not stated), the max response in the test with CRL-7250 was -12.7%; with HaCat, -5.11%; in the test with KB-3-1 it was 2.61%; in the test on NIH3T3 it was -0.0747%. In addition, the molecule was classed as inactive in the test on HEK293. For the same molecule, the Potency result in the test on HEK293T and with C33A was “inactive” each time.
Take `OC[C@H]1O[C@@H](Oc2cc(O)cc(-c3cc4ccc(O)cc4o3)c2)[C@H](O)[C@@H](O)[C@@H]1O`: the max response in the test with CRL-7250 was 0.0775%; with HaCat, -4.29%; in the test on KB-3-1, 4.55%; in the test on NIH3T3, 4.16%. The molecule was called inactive in the test with HEK293. For the same molecule, the Potency result in the test with HEK293T and in the test on C33A was “inactive” throughout.
With `C=C(C(=O)OC)C1CCC2(C)C(O[C@@H]3O[C@H](CO)[C@@H](O)[C@H](O)[C@H]3O)CC(=O)C(C)C2C1O` (some centres not stated), the max response is 1.28% in the test with CRL-7250 and -1.72% with HaCat. In addition, the molecule was classed as inactive in the test on HEK293, with KB-3-1 and in the test on NIH3T3. The Potency entry with HEK293T and in the test on C33A was “inactive” throughout.
As to `CC1CCC2C(C)(C)C(O)CCC2(C)C12Cc1c(O)cc3c(c1O2)CN(C(CCC(N)=O)C(=O)O)C3=O` (configuration not stated), the max response with CRL-7250 was 0.113%; in the test with HaCat it was 2.99%; in the test on KB-3-1 it was 5.86%; with NIH3T3, -0.736%. Besides, the outcome in the test with HEK293 was inactive. For the same molecule, the Potency result in the test with HEK293T and in the test with C33A was “inactive” each time.
Take `CC(=O)NC(C(=O)OC1CCC(C)(C)C2CC=C3C(=O)OCC3(O)C12C)C(C)C` (configuration not stated): the max response in the test with CRL-7250 is 3.06%; with HaCat, -11.8%; in the test with NIH3T3 it was -6.26%. Moreover, the result in the test on HEK293 and in the test with KB-3-1 was inactive. The Potency entry with HEK293T and in the test with C33A was “inactive” throughout.
With `CC[C@H](C)/C=C(C)/C=C/C(=O)Cc1cc(O)c(C)c(O)c1C=O`, the max response with CRL-7250 was -3.98%; with HaCat, 4.71%; in the test on KB-3-1, 7.23%; with NIH3T3, 3.96%. The molecule was called inactive in the test on HEK293. Moreover, the Potency entry in the test with HEK293T and in the test with C33A was “inactive” each time.
`Cc1ccc2c(c1)C=Cc1cc(C)ccc1C2c1cn(Cc2ccc(C(=O)Nc3nn[nH]n3)o2)c(=O)[nH]c1=S`: the result in the test with CRL-7250, with HEK293 and in the test on KB-3-1 was inactive. The max response was -1.86% in the test with HaCat and -7.39% with NIH3T3. In addition, the Potency result with HEK293T and in the test with C33A was “inactive” each time.
In the case of `CCn1cc(C2=NOC(C(=O)Nc3c(C)n(C)n(-c4ccccc4)c3=O)C2)c(C)n1` (configuration not stated), the max response is 1.73% in the test on CRL-7250, -4.53% with HaCat and 2.09% with NIH3T3. Further, the call in the test with HEK293 and with KB-3-1 was inactive. The Potency entry in the test on HEK293T and in the test on C33A was “inactive” throughout.
For `CC1(C)CC2C3=CCC4C5(C)CCC(OC6OC(CO)C(O)C(OC7OC(CO)C(O)C(OC8OC(CO)C(O)C(OC9OC(COC%10OC(CO)C(O)C(O)C%10O)C(O)C(O)C9O)C8O)C7O)C6O)C(C)(C)C5CCC4(C)C3(C)CCC2(C(=O)O)CC1O` (configuration not stated), the result with CRL-7250 and with HEK293 was inactive. Further, the max response in the test on HaCat was -4.22%; with KB-3-1, -7.8%; with NIH3T3, 2.99%. In addition, the outcome in the test on HEK293T is “inactive [at 9.27 µM]”. Moreover, the activity change, negative = cytotoxicity in the test with C33A was 6.53% [at 6.55 µM].
As for `COc1cc(C2OCC3C(c4ccc(OC5OC(CO)C(O)C(O)C5O)c(OC)c4)OCC23)ccc1O` (configuration not stated), the max response is -7.16% in the test with CRL-7250, -4.17% in the test on HaCat, -0.0986% in the test with KB-3-1 and -0.3% in the test with NIH3T3. Moreover, the call in the test with HEK293 was inactive. Besides, the Potency entry with HEK293T and in the test on C33A was “inactive” each time.
